The values below come from PubChem BioAssay (Tox21).

A short description of assay [1]: qHTS assay to test for compound auto fluorescence at 535 nm (green) in HEK293 cells (AID 720680). (In qHTS, concentration-response curves come from the screen itself.)
Assay [2] is described as follows: qHTS assay to test for compound auto fluorescence at 460 nm (blue) in HEK293 cell free culture (AID 720681). Summed up:
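Test compounds were pinned into cell-free culture medium (DMEM with 10% FBS) and fluorescence was read directly at Ex/Em 405/460 nm. Signals were expressed as fluorescence equivalents of triamterene, with DMSO vehicle as control.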

A short description of assay [3]: qHTS assay to test for compound auto fluorescence at 535 nm (green) in HEK293 cell free culture (AID 720682). Summed up:
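Measurement is a direct plate read of green fluorescence (485 nm in, 535 nm out) after compound addition to serum-supplemented DMEM lacking cells, with fluorescein used to express intensities.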

Assay [4] in a line: qHTS assay to test for compound auto fluorescence at 590 nm (red) in HEK293 cell free culture (AID 720683). Summed up:
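Tox21 10K library compounds were pinned into cell-free DMEM with 10% FBS and fluorescence was read at excitation 540 nm. Activity is expressed as Rose Bengal sodium equivalency.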

A short description of assay [5]: qHTS assay to test for compound auto fluorescence at 590 nm (red) in HepG2 cell free culture (AID 720684). Summed up: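 Ex 540 / Em 590 nm read of compound in cell-free MEM (10% FBS). Rose Bengal sodium reference.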
Assay [6] in a line: qHTS assay to test for compound auto fluorescence at 460 nm (blue) in HepG2 cell free culture (AID 720685). Summed up: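 Cell-free plates of MEM plus 10% FBS received 23 nL compound or DMSO vehicle; blue-channel (405/460 nm) intensity scored against triamterene as reference fluorophore.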
Assay [7] in a line: qHTS assay to test for compound auto fluorescence at 535 nm (green) in HepG2 cell free culture (AID 720686).
Assay [8] is described as follows: qHTS assay to test for compound auto fluorescence at 460 nm (blue) in HepG2 cells (AID 720687). An outline of the steps: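 Cells (2,000/well in MEM with 10% FBS) attached overnight at 37 C, then were exposed to compound or DMSO for 1 hr at 37 C, 5% CO2. Fluorescence read at Ex/Em 405/460 nm, expressed as triamterene-equivalent signal.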
Assay [9] addresses Glucocorticoid receptor (Homo sapiens) (UniProt P04150). Put plainly: qHTS assay to identify small molecule agonists of the glucocorticoid receptor (GR) signaling pathway (AID 720691; active = well fitted activation curve with a large enough effect in the signal ratio in the repeat runs, not every such curve was filed as active; the % refers to the signal ratio). An outline of the steps: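 Steps: seed GR-bla HeLa cells, incubate 4 h at 37 C/5% CO2; pin-transfer DMSO-dissolved compounds; incubate 18 h at 37 C; add LiveBLAzer B/G FRET substrate; after 2 h at room temperature, measure fluorescence.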

The target is the same in assay [10]. Description: qHTS assay to identify small molecule antagonists of the glucocorticoid receptor (GR) signaling pathway (AID 720692; active = well fitted inhibition curve with a large enough effect in the signal ratio in the repeat runs, not every such curve was filed as active; the % refers to the signal ratio; note: potency is the fitted concentration of half-maximal effect). An outline of the steps:
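Antagonism was scored as loss of dexamethasone-driven (5 nM final) reporter signal in HeLa cells bearing a glucocorticoid response element–beta-lactamase construct, after 18 h compound exposure at 37 C and 2 h FRET substrate loading.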

Assay [11] in a line: qHTS assay to identify small molecule antagonists of the glucocorticoid receptor (GR) signaling pathway - cell viability counter screen (AID 720693). Note: nearly all actives have a fitted effect of over 55% in size.
Assay [12] is described as follows: qHTS assay for identifying genotoxic compounds that show differential cytotoxicity against isogenic chicken DT40 cell lines with known DNA damage response pathways - wild type cell line (AID 743012). Note: nearly all actives have a fitted effect of over 60% in size. Note: potency is the fitted concentration of half-maximal effect. Summed up:
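Cytotoxicity in repair-proficient parental chicken DT40 cells serves as the comparator for Rad54/Ku70- and Rev3-deficient lines. Cells were exposed to compounds for 40 h at 37 C/5% CO2, and ATP-based luminescence (CellTiter-Glo) measured viability.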

Assay [13] can be described thus: qHTS assay for identifying genotoxic compounds that show differential cytotoxicity against isogenic chicken DT40 cell lines with known DNA damage response pathways - Rev3 mutant cell line (AID 743014). Note: nearly all actives have a fitted effect of over 55% in size. Note: potency is the fitted concentration of half-maximal effect.
The nature of assay [14]: qHTS assay to identify small molecule antagonists of the androgen receptor (AR) signaling pathway - cell viability counter screen (AID 743033; note: nearly all actives have a fitted effect of over 45% in size; note: potency is the fitted concentration of half-maximal effect).
Assay [15] is described as follows: qHTS assay to identify small molecule antagonists of the androgen receptor (AR) signaling pathway using the MDA cell line - cell viability counter screen (AID 743041; note: nearly all actives have a fitted effect of over 45% in size). An outline of the steps: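 In this qHTS counter assay, fluorescence intensity after CellTiter-Fluor addition indicated viability of MDA-kb2 AR-luc cells given compounds and R1881 for 16 h at 37C.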

In assay [16] the target is Androgen receptor (Homo sapiens) (UniProt P10275). Put plainly: qHTS assay to identify small molecule antagonists of the androgen receptor (AR) signaling pathway (AID 743035; active = well fitted inhibition curve with a large enough effect in the signal ratio in the repeat runs, not every such curve was filed as active; the % refers to the signal ratio). Summed up:
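Steps: seed AR-UAS-bla GripTite HEK293 cells, incubate 4 h at 37C; pin in test compound, then add agonist R1881; incubate 16 h at 37C; add LiveBLAzer B/G FRET substrate, 2 h at room temperature; read fluorescence.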

Assay [17] shares this target. Description: qHTS assay to identify small molecule agonists of the androgen receptor (AR) signaling pathway (AID 743036; active = well fitted activation curve with a large enough effect in the signal ratio in the repeat runs, with a control signal flat, not every such curve was filed as active; the % refers to the signal ratio). An outline of the steps: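 Beta-lactamase under UAS control, stably integrated in HEK293 GripTite cells, reports receptor activation. After 16 h compound treatment, cells received FRET substrate for 2 h at room temperature before fluorescence reading.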

The target is the same in assay [18]. Description: qHTS assay to identify small molecule agonists of the androgen receptor (AR) signaling pathway using the MDA cell line (AID 743040; note: nearly all actives have a fitted effect of over 20% in size). Summed up: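 Cell-based luciferase reporter: MDA-kb2, MMTV promoter (AR + GR response elements). 16 h compound exposure at 37C; ONE-Glo, 30 min RT, luminescence.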
The target is the same in assay [19]. Description: qHTS assay to identify small molecule antagonists of the androgen receptor (AR) signaling pathway using the MDA cell line (AID 743042; note: nearly all actives have a fitted effect of over 55% in size). An outline of the steps: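 MDA-kb2 cells (human breast carcinoma, stably carrying an MMTV-luciferase reporter responsive to AR and GR) were plated at 3,000 cells/well and preincubated 5 hr at 37C, then given compound plus R1881 agonist for 16 h. ONE-Glo luminescence was read.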

The nature of assay [20]: qHTS assay for identifying genotoxic compounds that show differential cytotoxicity against isogenic chicken DT40 cell lines with known DNA damage response pathways - Rad54/Ku70 mutant cell line (AID 743015). Note: nearly all actives have a fitted effect of over 60% in size. Note: potency is the fitted concentration of half-maximal effect.

Unmarked numbers belong to inactive results. Inconclusive results are not listed. Activity calls are given as the source filed them. Unless noted, calls come from the whole dose curve; as a rule, active = well fitted curve in the direction sought with a large enough effect in the repeat runs; inconclusive = weak or mixed curves; inactive = no such curve, though single readings can be large; an effect the other way counts as inactive or inconclusive.
% is set by controls: 0 for no effect and ±100 for the full control effect.

Chain of Glucocorticoid receptor (Homo sapiens) (P04150 whole entry, looked up): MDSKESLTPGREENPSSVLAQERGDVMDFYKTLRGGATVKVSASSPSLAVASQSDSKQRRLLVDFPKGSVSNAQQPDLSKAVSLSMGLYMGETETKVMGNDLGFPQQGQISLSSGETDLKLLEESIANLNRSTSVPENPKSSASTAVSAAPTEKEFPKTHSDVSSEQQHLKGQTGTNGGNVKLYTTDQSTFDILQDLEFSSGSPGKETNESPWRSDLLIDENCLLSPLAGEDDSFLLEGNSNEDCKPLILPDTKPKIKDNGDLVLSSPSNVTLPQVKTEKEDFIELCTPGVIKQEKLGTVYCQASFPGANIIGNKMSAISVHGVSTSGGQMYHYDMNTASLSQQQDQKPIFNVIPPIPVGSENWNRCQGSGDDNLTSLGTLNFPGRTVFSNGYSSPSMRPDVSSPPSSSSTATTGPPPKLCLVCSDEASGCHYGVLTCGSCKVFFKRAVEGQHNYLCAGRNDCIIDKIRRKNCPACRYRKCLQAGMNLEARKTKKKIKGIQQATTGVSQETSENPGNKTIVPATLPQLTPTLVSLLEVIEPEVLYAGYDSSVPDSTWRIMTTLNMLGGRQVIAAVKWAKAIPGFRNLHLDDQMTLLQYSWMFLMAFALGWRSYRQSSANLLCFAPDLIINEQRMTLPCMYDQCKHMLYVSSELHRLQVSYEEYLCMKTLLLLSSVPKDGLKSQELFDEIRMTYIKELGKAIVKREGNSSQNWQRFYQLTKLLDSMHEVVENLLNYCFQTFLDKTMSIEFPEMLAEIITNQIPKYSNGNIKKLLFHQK
Chain of Androgen receptor (Homo sapiens) (P10275 whole entry, looked up): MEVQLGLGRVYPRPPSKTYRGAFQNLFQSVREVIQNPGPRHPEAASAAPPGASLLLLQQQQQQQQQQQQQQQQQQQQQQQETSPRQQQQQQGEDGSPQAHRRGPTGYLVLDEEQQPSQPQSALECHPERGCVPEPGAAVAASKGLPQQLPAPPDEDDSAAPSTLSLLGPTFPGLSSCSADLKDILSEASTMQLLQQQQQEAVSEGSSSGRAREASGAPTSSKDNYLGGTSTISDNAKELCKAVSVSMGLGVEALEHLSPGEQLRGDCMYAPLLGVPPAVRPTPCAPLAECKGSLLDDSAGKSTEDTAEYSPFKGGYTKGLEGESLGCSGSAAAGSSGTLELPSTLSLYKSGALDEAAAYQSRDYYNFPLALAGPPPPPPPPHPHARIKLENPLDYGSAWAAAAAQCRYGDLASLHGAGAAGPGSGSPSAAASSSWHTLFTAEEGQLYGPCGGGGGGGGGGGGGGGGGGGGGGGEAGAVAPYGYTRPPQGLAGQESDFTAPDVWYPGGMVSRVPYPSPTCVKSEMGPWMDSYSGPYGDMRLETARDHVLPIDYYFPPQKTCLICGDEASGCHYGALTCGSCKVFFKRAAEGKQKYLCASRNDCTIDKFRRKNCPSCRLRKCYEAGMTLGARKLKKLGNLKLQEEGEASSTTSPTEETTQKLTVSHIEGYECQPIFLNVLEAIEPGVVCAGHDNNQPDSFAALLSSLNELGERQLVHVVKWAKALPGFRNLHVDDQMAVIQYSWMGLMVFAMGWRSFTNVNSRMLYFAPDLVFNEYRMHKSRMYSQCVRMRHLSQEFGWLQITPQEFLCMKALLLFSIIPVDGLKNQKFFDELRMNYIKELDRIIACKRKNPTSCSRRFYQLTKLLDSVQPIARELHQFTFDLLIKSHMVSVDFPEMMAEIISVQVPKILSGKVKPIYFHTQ

With `Cc1ccc(Nc2c(F)cccc2Cl)c(CC(=O)O)c1`, the compound was classed as inactive in [1], in assay [3], in assay [4], in [5] and in assay [7]. Besides, the Potency result in assay [2], in assay [6], in assay [8], in assay [9], in [10] and in assay [11] was “inactive” throughout. Further, the Potency result in [12], in assay [13], in assay [14] and in assay [15] was “inactive” each time.

Turning to `CC/C=C\C/C=C\C/C=C\CCCCCCCC(=O)OCC`, the compound was classed as inactive in assay [1], in assay [3], in assay [4], in assay [5] and in [7]. Further, the Potency result in [2], in assay [6], in assay [8], in [9], in [11] and in assay [15] was “inactive” in each case. In addition, the Potency in assay [10] was 50.1 µM (active).

As to `BrC(Br)C(Br)Br`, the call in [1], in assay [3], in assay [4], in [5], in assay [7] and in [17] was inactive. In addition, the Potency result in assay [2], in [6], in assay [8], in assay [9], in assay [10] and in [11] was “inactive” in each case. In addition, the Potency result in [12], in [13], in [14], in assay [16], in assay [18] and in assay [15] was “inactive” throughout. The Potency result in assay [19] was “inactive”.

For `Cc1ccc(N(CC2=NCCN2)c2cccc(O)c2)cc1`, the compound was classed as inactive in assay [1], in assay [3], in assay [4], in assay [5] and in assay [7]. The Potency result in assay [2], in assay [6], in assay [8], in [9], in assay [10] and in [11] was “inactive” in each case. For the same compound, the Potency entry in assay [14] and in assay [15] was “inactive” each time. Further, the Potency in assay [12] was 23.7 µM (active).

With `Nc1ccc(S(=O)(=O)NCc2ccccc2)cc1`, the result in assay [1], in [3], in assay [4], in assay [5] and in [7] was inactive. Further, the Potency entry in [2], in assay [6], in assay [8], in [9], in [10] and in [11] was “inactive” in each case. Besides, the Potency entry in assay [12], in [20] and in assay [14] was “inactive” each time.

For `CCCCCc1ccco1`, the compound was classed as inactive in assay [1], in [3], in assay [4], in assay [5] and in assay [7]. Further, the Potency entry in assay [2], in assay [6], in assay [8], in assay [9], in [11] and in assay [15] was “inactive” each time. For the same compound, the Potency is 31.9 µM (active) in [10], 39.8 µM (active) in assay [12] and 31.6 µM (active) in assay [20].

Regarding `CCCCOC(=O)CCCCC(=O)OCCCC`, the call in [1], in assay [3], in assay [4], in [5] and in assay [7] was inactive. Besides, the Potency result in assay [2], in [6], in assay [8], in assay [9], in assay [10] and in assay [11] was “inactive” throughout. For the same compound, the Potency entry in assay [12], in assay [14] and in [15] was “inactive” throughout.

As to `Nc1ccn([C@H]2CS[C@@H](CO)O2)c(=O)n1`, the call in [1], in assay [3], in assay [4], in assay [5] and in [7] was inactive. Also, the Potency result in assay [2], in [6], in assay [8], in [9], in assay [10] and in [11] was “inactive” throughout. In addition, the Potency result in assay [12], in [13], in assay [14] and in [15] was “inactive” each time.

As for `Cc1ccccc1S(N)(=O)=O`, the compound was classed as inactive in [1], in assay [3], in assay [4], in [5] and in [7]. Besides, the Potency result in assay [2], in assay [6], in [8], in [9], in assay [10] and in [11] was “inactive” throughout. The Potency result in assay [13], in assay [20] and in [15] was “inactive” throughout.

Take `CC(=O)OC(C)C[N+](C)(C)C` (configuration not stated): the fluorescence, % of fluorescein in [1] is -0.0571% [at 18.6 µM]. Also, the fluorescence, % of fluorescent control in assay [2] is -0.0614% [at 18.6 µM]; in [4], 0.423% [at 18.6 µM]; in assay [6] it was -0.0627% [at 18.6 µM]; in [8] it was -0.0338% [at 18.6 µM]. Also, the activity change in assay [3] was -0.0135% [at 18.6 µM]. Besides, the fluorescence, % of Rose Bengal in assay [5] was -0.229% [at 18.6 µM]. For the same compound, the fluorescence, % of fluorescein control in [7] was -0.0048% [at 18.6 µM]. Further, the Potency result in [9], in assay [10], in assay [11], in assay [13], in assay [20] and in assay [14] was “inactive” in each case. Also, the Potency result in assay [15] is “inactive”.

In the case of `CNCc1ccc(NC(=O)c2c[nH]c3c2C(=O)CCC3)cc1`, the result in [1], in [3], in assay [4], in [5] and in assay [7] was inactive. Besides, the Potency entry in assay [2], in assay [6], in assay [8], in assay [9], in assay [11] and in assay [14] was “inactive” throughout. Also, the Potency result in assay [15] was “inactive”. In addition, the Potency in assay [12] is 61.1 µM (active).

For `COc1cc(NCc2ccc3nc(N)nc(N)c3c2C)cc(OC)c1OC`, the outcome in assay [1], in assay [3], in assay [4], in [5] and in [7] was inactive. The Potency result in [2], in assay [6], in assay [8], in assay [9], in assay [11] and in assay [15] was “inactive” each time. Further, the Potency was 0.133 µM (active) in [12], 0.266 µM (active) in assay [20] and 0.674 µM (active) in [14].

Turning to `OCC(CO)n1cnc(-c2ccc(F)cc2)c1-c1ccnc(Oc2ccccc2)n1`, the call in [1], in [3], in assay [4], in assay [5] and in assay [7] was inactive. For the same compound, the Potency entry in assay [2], in [6], in assay [8], in assay [9], in assay [11] and in [14] was “inactive” in each case. In addition, the Potency result in assay [15] is “inactive”. For the same compound, the Potency in assay [12] and in [13] was 68.5 µM (active) in each case.
